Screens from PubChem.
Compounds with a hit are over-represented: about 4.1% of the library has one in this group of screens.
DAX1 inh-1: blocks DAX1 repression of SF-1 activated StAR promoter; HEK293T StAR-luciferase reporter, SF-1/DAX-1 repression relief; inhibition, % at 6.8 µM; hit rate 1.1% among 370,000;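 active = inhibition above the mean over all tested compounds plus 3 SD, cut at about 3.6% in these data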;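 also: 0% = DAX-1 cells with DMSO and 100% = cells lacking DAX-1 with DMSO; higher inhibition means more luminescence from relief of DAX-1 repression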
hgDAF-12 ag: agonists of H. glycines DAF-12 nuclear receptor | hit rate 1.8% among 370,000 | activation, % at 6.8 µM | AID 687014 | HEK293 GAL4-hgDAF12 UAS-luciferase reporter, agonist luminescence; normalized to butyrate control;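 active = activation above a cutoff set at the mean of all screened compounds plus 3 SD, cut at about 10% in these data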;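 also: 0% = DMSO wells and 100% = sodium butyrate wells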
DAX1 inh-2: inhibits human nuclear receptor DAX1. P51843. HEK293 Gal4-DAX1 luciferase reporter, luminescence. inhibition, % at 6.75 µM. hit rate 0.99% among 340,000. AID 504766;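 active = inhibition above the mean over all tested compounds plus 3 SD, cut at about 4.2% in these data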;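 also: 0% = DAX1-transfected cells with DMSO and 100% = empty-vector control cells with DMSO; inhibition shows as a rise in luminescence from relieved DAX1 repression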
Target sequence (P51843 207-470 limits assumed): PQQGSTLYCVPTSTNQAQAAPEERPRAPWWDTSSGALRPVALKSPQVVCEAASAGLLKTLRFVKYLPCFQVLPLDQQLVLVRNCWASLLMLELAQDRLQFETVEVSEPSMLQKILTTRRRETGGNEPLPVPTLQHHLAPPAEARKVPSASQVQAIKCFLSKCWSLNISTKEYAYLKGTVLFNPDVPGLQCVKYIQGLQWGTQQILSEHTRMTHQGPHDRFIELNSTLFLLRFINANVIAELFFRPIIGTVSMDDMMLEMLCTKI
ssDAF-12 act: S. stercoralis DAF-12 activation, primary screen. activation, % at 6.8 µM. hit rate 1% among 370,000. HEK293 ssDAF-12/GRIP1 lit1-tk-luc reporter, luminescence; % of 3 µM dafachronic acid response. AID 652126;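 active = activation above the mean over all tested compounds plus 3 SD, cut at about 0.9% in these data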;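 also: 0% = DMSO-only wells and 100% = 3 µM delta7-dafachronic acid wells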
hcDAF-12 act: activators of H. contortus DAF-12 nuclear receptor; HEK293 hcDAF-12 lit1-tk-luc reporter, luminescence; 0% DMSO, 100% Δ7-dafachronic acid; activation, % at 6.8 µM; hit rate 1.4% among 370,000; AID 652067;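 active = activation above the mean of all tested compounds plus 3 SD, cut at about 5.5% in these data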;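 also: 100% = response to 3 µM Δ7-dafachronic acid high control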
An asterisk follows results filed as active.

How did CC(=O)c1ccc(N2Cc3ccccc3/C2=N\C(=O)Nc2ccc(Cl)cc2)cc1 do in these assays?
DAX1 inh-1: 1.4; hgDAF-12 ag: 12.2*; DAX1 inh-2: 1.9; ssDAF-12 act: 0.6; hcDAF-12 act: 1.9

What do the screens show for `COc1ccc(C(=O)NC(=S)Nc2ccccc2F)cc1`?
DAX1 inh-1: 1.2; hgDAF-12 ag: 10.9*; DAX1 inh-2: 0.9; ssDAF-12 act: -0.5; hcDAF-12 act: 1.7

What do the screens show for `CCOC(=O)c1sc(NC(=O)c2cccnc2)nc1C`?
DAX1 inh-1: -0.1; hgDAF-12 ag: 1.2; DAX1 inh-2: 1.7; ssDAF-12 act: -0.6; hcDAF-12 act: 5.9*

What do the screens show for `CC1CCCN(S(=O)(=O)c2coc(C(N)=O)c2)C1` (stereo unspecified)?
DAX1 inh-1: -0.1; hgDAF-12 ag: 3.0; DAX1 inh-2: 5.1*; ssDAF-12 act: -1.6; hcDAF-12 act: -0.5

Results for COC(=O)C1CN(C2CCCC2)CCS(=O)(=O)N1Cc1ccccc1 (stereo unspecified) ?
DAX1 inh-1: -0.7; hgDAF-12 ag: -2.2; ssDAF-12 act: -0.8; hcDAF-12 act: -0.8

Results for COC(=O)c1ccc2c(=O)n(CCCCCC(=O)NC(C)C)c(=O)[nH]c2c1 ?
DAX1 inh-1: 0.5; hgDAF-12 ag: 3.8; DAX1 inh-2: -0.3; ssDAF-12 act: -1.6; hcDAF-12 act: -1.5

What do the screens show for `CCOC(=O)N1CCN(C(=O)COc2cc(=O)n(CC)c3ccccc23)CC1`?
DAX1 inh-1: -0.4; hgDAF-12 ag: -0.5; DAX1 inh-2: 8.2*; ssDAF-12 act: -1.5; hcDAF-12 act: -0.9

What do the screens show for `COC(=O)[C@]12C[C@H](CC(=O)N3CCC(c4ccccc4)CC3)C(=O)N(CCC3=CCCCC3)C1=C[C@H](C(C)(C)C)O[C@@H]2C`?
DAX1 inh-1: 1.1; hgDAF-12 ag: 1.4; ssDAF-12 act: -0.8; hcDAF-12 act: -0.3

Results for OCCO ?
DAX1 inh-1: 0.5; hgDAF-12 ag: 3.3; DAX1 inh-2: -0.1; ssDAF-12 act: -1.3; hcDAF-12 act: 0.4

How did C[C@H]1COc2cc(Br)ccc2S(=O)(=O)N1Cc1cn(Cc2ccc(Br)cc2)nn1 do in these assays?
DAX1 inh-1: -0.9; hgDAF-12 ag: 1.2; ssDAF-12 act: -1.7; hcDAF-12 act: 3.0

What do the screens show for `COc1ccc(COCC(O)CN2CCN(S(=O)(=O)c3ccc(C(C)C)cc3)CC2)cc1` (stereo unspecified)?
DAX1 inh-1: -2.2; hgDAF-12 ag: -3.5; DAX1 inh-2: -0.2; ssDAF-12 act: -1.5; hcDAF-12 act: -2.5

What do the screens show for `COc1ccc(C)cc1NC(=O)NC1CC(=O)N(c2ccc3c(c2)OCCO3)C1` (stereo unspecified)?
DAX1 inh-1: 0.5; hgDAF-12 ag: -1.4; DAX1 inh-2: 0.5; ssDAF-12 act: -1.0; hcDAF-12 act: -0.2

How did O=C(CSC(=S)N1CCCCC1)Nc1nc(-c2ccccc2)c(-c2ccccc2)o1 do in these assays?
DAX1 inh-1: 0.0; hgDAF-12 ag: 0.2; DAX1 inh-2: 0.8; ssDAF-12 act: -1.4; hcDAF-12 act: -0.4

How did CC1CCCC(NC(=O)CNC(=O)c2cccs2)C1C (stereo unspecified) do in these assays?
DAX1 inh-1: 1.3; hgDAF-12 ag: 0.6; DAX1 inh-2: 5.2*; ssDAF-12 act: -0.7; hcDAF-12 act: 0.0

Results for O=C(CSc1nnc(-c2cnccn2)n1-c1ccccc1)Nc1ccc2c(c1)OCCO2 ?
DAX1 inh-1: -0.7; hgDAF-12 ag: -1.9; ssDAF-12 act: -1.5; hcDAF-12 act: -1.1

What do the screens show for `COC(=O)[C@]12C[C@H](CC(=O)N3CCC(c4ccccc4)CC3)C(=O)N(Cc3ccccc3)C1=C[C@H](C1CCCC1)O[C@@H]2C`?
DAX1 inh-1: 1.1; hgDAF-12 ag: -0.1; ssDAF-12 act: -0.3; hcDAF-12 act: 0.0

Results for CCCC(=O)OC[C@H]1CN([C@H](C)c2ccccc2)S(=O)(=O)c2c(F)cccc2O1 ?
DAX1 inh-1: 0.7; hgDAF-12 ag: -0.6; ssDAF-12 act: -0.2; hcDAF-12 act: -0.6

Results for O=C(COc1ccc2ccccc2c1Br)N1CCCC1 ?
DAX1 inh-1: 3.9*; hgDAF-12 ag: 3.1; DAX1 inh-2: 0.3; ssDAF-12 act: -0.5; hcDAF-12 act: 1.4

Results for Fc1ccc2nc(-c3ccccc3)ccc2c1 ?
DAX1 inh-1: 2.2; hgDAF-12 ag: 7.1; ssDAF-12 act: -0.3; hcDAF-12 act: 0.9

How did CC(=O)c1ccc(N=Nc2c(C)[nH]n(-c3ccccc3)c2=O)cc1 do in these assays?
DAX1 inh-1: 0.5; hgDAF-12 ag: -1.6; DAX1 inh-2: -0.2; ssDAF-12 act: 0.9*; hcDAF-12 act: 1.8

Results for Cc1cccn2c(CN(C)C3CCOC3)c(C(=O)N3CCCCC3)nc12 (stereo unspecified) ?
DAX1 inh-1: 0.3; hgDAF-12 ag: -1.4; DAX1 inh-2: 4.3*; ssDAF-12 act: -0.8; hcDAF-12 act: 0.7

Results for COC(=O)[C@]12C[C@H](CC(=O)NCC34CC5CC(CC(C5)C3)C4)C(=O)N(CCc3ccc(OC)c(OC)c3)C1=C[C@H](C(C)(C)C)O[C@@H]2C ?
DAX1 inh-1: -1.9; hgDAF-12 ag: -2.0; ssDAF-12 act: -1.7; hcDAF-12 act: -1.9

How did Fc1ccc(OCc2nc(-c3ccc(Br)o3)no2)c(F)c1 do in these assays?
DAX1 inh-1: 1.1; hgDAF-12 ag: 9.1; DAX1 inh-2: 0.6; ssDAF-12 act: -0.8; hcDAF-12 act: 2.1

How did Cc1ccccc1OCCOc1cccc(/C=N/NC(=O)Cc2nnc(N)s2)c1 do in these assays?
DAX1 inh-1: -0.9; hgDAF-12 ag: 12.3*; DAX1 inh-2: -1.3; ssDAF-12 act: -0.8; hcDAF-12 act: 1.7

How did O=C(O)CCSc1nc(C(F)(F)F)cc(=O)n1-c1ccccc1 do in these assays?
DAX1 inh-1: 0.4; hgDAF-12 ag: -1.6; DAX1 inh-2: 5.7*; ssDAF-12 act: -1.1; hcDAF-12 act: -0.3

Results for CCNC(=O)N1CCN(c2ccc(N3CCN(C(=O)NCC)[C@H](C)C3)c(C)c2)[C@@H](C)C1 ?
DAX1 inh-1: 0.8; hgDAF-12 ag: 0.7; ssDAF-12 act: -1.0; hcDAF-12 act: -3.6

Results for COc1ccc(-c2noc(-c3cccc(Cl)c3)n2)cc1OC ?
DAX1 inh-1: 0.1; hgDAF-12 ag: 3.2; DAX1 inh-2: 0.1; ssDAF-12 act: -1.7; hcDAF-12 act: -2.2

How did O=C(Nc1ccccc1)OCCN1C(=O)CCC12CCC(c1ccccc1)CC2 (stereo unspecified) do in these assays?
DAX1 inh-1: -0.3; hgDAF-12 ag: 2.5; ssDAF-12 act: -1.4; hcDAF-12 act: -2.9

How did Cc1ccc(-c2nc3cc(N)ccc3o2)c(C)c1 do in these assays?
DAX1 inh-1: 2.5; hgDAF-12 ag: 12.4*; DAX1 inh-2: 0.8; ssDAF-12 act: 0.0; hcDAF-12 act: 4.8

How did CCCCCCn1c(Br)nc2c1c(=O)n(C)c(=O)n2C do in these assays?
DAX1 inh-1: -0.3; hgDAF-12 ag: -1.3; DAX1 inh-2: -0.1; ssDAF-12 act: 1.0*; hcDAF-12 act: 0.8

Results for CCCCN(C)CCCNC(=O)Cn1cc2c(n1)-c1c(oc(C(=O)N3CCCC3)c1C)CC2 ?
DAX1 inh-1: 0.2; hgDAF-12 ag: 0.9; DAX1 inh-2: 0.6; ssDAF-12 act: -1.4; hcDAF-12 act: -1.8
